M1 PAM – human M1 muscarinic receptor positive allosteric modulators, primary screen, CHO-K1 cells, Fluo-8 calcium fluorescence, 1536-well; CHO-K1 hM1, ACh EC20; 0% = ACh EC20, 100% = maximal ACh; activation, % at 3 µM; 0.088% of 360,000 active; AID 588819, 2011; in the data active = activation above about 19%, passing the limit was not always enough
Target sequence (P11229 whole entry, looked up): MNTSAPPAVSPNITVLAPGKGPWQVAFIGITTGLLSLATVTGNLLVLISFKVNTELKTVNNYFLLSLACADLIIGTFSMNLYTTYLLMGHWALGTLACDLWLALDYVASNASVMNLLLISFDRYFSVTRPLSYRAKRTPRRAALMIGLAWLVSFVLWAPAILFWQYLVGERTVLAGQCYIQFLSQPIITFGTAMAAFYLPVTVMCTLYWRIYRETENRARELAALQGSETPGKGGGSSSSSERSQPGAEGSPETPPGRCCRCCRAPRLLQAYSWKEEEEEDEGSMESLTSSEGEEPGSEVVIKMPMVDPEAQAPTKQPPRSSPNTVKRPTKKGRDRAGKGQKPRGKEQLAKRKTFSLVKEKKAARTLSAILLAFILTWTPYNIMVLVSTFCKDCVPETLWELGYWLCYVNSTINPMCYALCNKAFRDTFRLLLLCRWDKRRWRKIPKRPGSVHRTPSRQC
M1 PAM parental – nonselective calcium activators in parental CHO-K1 cells, primary screen, counter-screen for M1 PAM project, cell-based, Fluo-8 calcium fluorescence, full deck, 1536-well. AID 602247, 2012. activation, % at 3 µM. ATP EC20; 0% at ATP EC20, 100% at ATP max. 0.02% of 360,000 active;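 active = activation above the run cutoff, the mean activation of all test compounds plus 3 SD, cut at about 40% in these data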;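 also: peak over basal fluorescence ratio in a 140 s read after ATP addition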
CHO-K1 Ca ag – counter-screen for M1 agonists: effect in parental CHO-K1 cells; Fluo-8 calcium fluorescence; scaled to maximal ATP response, vehicle zero; AID 602248, 2012; 0.48% of 360,000 active; activation, % at 3 µM; in the data active = activation above about 15%;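 also: untransfected CHO-K1 host cells lacking M1 receptor as counterscreen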
CHO-K1 Ca antag – nonselective inhibitor or artifact in parental CHO-K1 cells | inhibition, % at 3 µM | AID 602250 | ATP-induced calcium, Fluo-8 fluorescence | 0.6% of 360,000 active;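 active = inhibition above a per-plate cutoff, the plate's mean sample inhibition plus 3 SD, cut at about 24% in these data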
CHRM1 agonist – human M1 muscarinic receptor agonists, primary screen, Fluo-8 calcium fluorescence, CHO-K1 cells, HTS. Muscarinic acetylcholine receptor M1 (Homo sapiens), P11229. 0.33% of 360,000 active. CHO-K1 hM1, agonist mode; 0% DMSO, 100% acetylcholine EC100. activation, % at 3 µM. AID 588814, 2011;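 active = activation above the run's mean compound activation plus 3 SD, cut at about 16% in these data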;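 also: peak over basal fluorescence ratio within a 140 s kinetic read after compound addition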
M1 antag – human M1 muscarinic receptor antagonists, primary screen, CHO-K1 cells, Fluo-8 calcium fluorescence, 1536-well; CHO-K1 hM1, ACh EC80 antagonist; inhibition, % at 3 µM; AID 588852, 2011; 1.3% of 360,000 active;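 active = percent inhibition above its own plate's cutoff, namely the mean of that plate's compound wells plus 3 SD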;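 also: peak over basal fluorescence ratio during 140 s after agonist addition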
Each line names hits and unclear results; the compound was inactive in the other large screens. Hits are enriched below; roughly 2.3% of the tested compounds scored in any of these assays.

CCCn1nnc(NC(=O)c2ccc([N+](=O)[O-])cc2Cl)n1	CHO-K1 Ca ag 15
CCCCn1nnnc1C(c1ccccc1)N1CCN(C/C=C/c2ccccc2)CC1 (stereo unspecified)	M1 antag 53
Cc1ccc(C(=O)NNC(=O)c2cccc(C)c2)cc1	none
O=C(c1cc(-c2cccs2)nn1-c1ccccc1)N1CCN(S(=O)(=O)c2ccccc2)CC1	M1 antag 27.8
CC(C)N(C)c1ncnc2c1ncn2[C@H]1CN(C2CCCC2)C[C@@H](CO)O1	none
O=C(NCc1nc2ccccc2[nH]1)c1ccc(Cl)c(S(=O)(=O)N2CCCC2)c1	none
Cc1ccccc1-n1nnnc1SCC(=O)Nc1ccc(N2CCN(C)CC2)cc1	none
OC(C#CCN1CCCC1)(c1ccccc1)c1cccc(F)c1 (stereo unspecified)	M1 antag 101
COC(=O)c1[nH]c2ccccc2c1NC(=O)CNC1CCCCC1	M1 antag 38
CCOc1ccccc1CN1CCCC(CNS(=O)(=O)c2ccc(OC)cc2)C1 (stereo unspecified)	M1 antag 38
CC(=O)Nc1cncc(-c2cccc(C(=O)N3CCOCC3)c2)n1	none
CC1CCN(C(=O)CN(CCc2ccccc2)S(C)(=O)=O)CC1	none
Clc1ccc(-c2cn(-c3ccccc3)c3[n+]2CCS3)cc1	M1 antag 58
Clc1ccccc1-c1ccc2nccn2c1	none
O=C1NC[C@H](CCCCN2CCN(Cc3ccccc3)C(=O)C2=O)N(Cc2ccccc2)C1=O	none (no result: M1 PAM, CHRM1 agonist, M1 antag)
Cn1ccnc1C1CCCCN1Cc1nc(Cc2ccccc2F)no1 (stereo unspecified)	M1 antag 99
CC(C)CCn1c(SCC(=O)NC2CCS(=O)(=O)C2)nc2cc(Cl)ccc2c1=O (stereo unspecified)	none
CCOCc1nnc(NC(=O)c2ccco2)s1	none
CCOC(=O)C1CCN(C(=O)COc2ccc(S(=O)(=O)N3CCOCC3)cc2)CC1	none
COc1cccc(CN2CC(C(=O)N(C)C3CCOCC3)CCC2=O)c1 (stereo unspecified)	CHO-K1 Ca antag 30
Nc1ncnc2nc(SCc3ccc(Cl)cc3Cl)[nH]c12	none
COc1cccc(OC)c1C(=O)Nc1cccc(S(=O)(=O)Nc2ccccc2Cl)c1	none
CCC1(c2ccccc2)NC(=O)N(CC(=O)N(CC(=O)Nc2ccccc2C(F)(F)F)Cc2ccco2)C1=O (stereo unspecified)	CHRM1 agonist 18
COc1ccccc1N(C)S(=O)(=O)c1ccc(C(=O)OCC(=O)NCc2cccs2)cc1	none
COC(=O)c1sc2nc(C)c([N+](=O)[O-])c(C)c2c1N	none
COc1ccc(C(CCNCc2ccc(OC(C)C)cc2)C(C)C)cc1 (stereo unspecified)	M1 antag 35.5
CC(C)(C)OC(=O)NCCCC[C@H](NC(=O)c1nc[nH]c1C(=O)N[C@@H](CCCCNC(=O)OC(C)(C)C)C(=O)OC(C)(C)C)C(=O)OC(C)(C)C	none
COc1ccc(OC)c(-c2c3cc(O)c(=O)cc-3oc3cc(O)c(O)cc23)c1	CHO-K1 Ca ag 72, CHO-K1 Ca antag 32, CHRM1 agonist 222, M1 antag 33
Cc1nnc(SCc2cc(=O)[nH]c(N3CCCCC3)n2)s1	none
O=C(CSc1ncccn1)c1ccccc1Br	CHO-K1 Ca antag 26.8
COc1ccc(NC(=O)COc2ccc(N(C)S(=O)(=O)c3ccc(Cl)cc3)cc2)cc1OC	CHO-K1 Ca antag 27, M1 antag 38
CCc1ccc2cc(F)cc(F)c2n1	none
CC(=O)Oc1cccc(N2C(=O)c3ccc(C(=O)O)cc3C2=O)c1	none
COc1ccc(C(=O)C2CCCN(Cc3ccc(C#CCCO)cc3)C2)cc1F (stereo unspecified)	M1 antag 57.6
O=C(C[C@H]1C/C=C\CC[C@H](Cc2ccc(F)cc2)C(=O)O[C@@H](c2ccccc2)CNC1=O)N[C@H](CO)Cc1ccccc1	CHRM1 agonist 36
